# Source: PubChem BioAssay AID1671190 (National Center for Advancing Translational Sciences (NCATS), 2021)
# Screen size: about 580,000 compounds; about 6,100 (1.1%) were called active. About 15% were inconclusive and are not listed. Calls follow the shape of the dose curve; as a rule, active = well fitted inhibition curve with a large enough effect; inconclusive = small, poorly fitted or top-dose-only effect, or another doubt; inactive = no such curve, though single readings can be large or run the other way. The list comes from a sample in which actives are over-represented; it also holds similar structures and randomly drawn compounds.
# Target: Polyunsaturated fatty acid lipoxygenase ALOX12 (Homo sapiens) (UniProt P18054)
# Assay: Primary qHTS assay for inhibitors of human arachidonate 12S-lipoxygenase (ALOX12): Round 2
# Conditions: purified 12hLO, xylenol orange hydroperoxide absorbance; series mostly up to 108 µM; activity change, negative = inhibition: at the top concentration
# In short: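 Purified human 12hLO at 150 nM in 25 mM Hepes, 0.01% Triton X-100, pH 7.0, preincubated 15 min at room temperature with compound. Reaction started with 40 uM arachidonic acid, 30 min at room temperature. Hydroperoxide measured by Fe-xylenol orange, 573/405 nm absorbance ratio.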
# % is scaled to controls: 0 for no effect and ±100 for the full control effect; potency is read from the fitted curve at half-maximal effect.
# Chain of Polyunsaturated fatty acid lipoxygenase ALOX12 (Homo sapiens) (P18054 whole entry, looked up): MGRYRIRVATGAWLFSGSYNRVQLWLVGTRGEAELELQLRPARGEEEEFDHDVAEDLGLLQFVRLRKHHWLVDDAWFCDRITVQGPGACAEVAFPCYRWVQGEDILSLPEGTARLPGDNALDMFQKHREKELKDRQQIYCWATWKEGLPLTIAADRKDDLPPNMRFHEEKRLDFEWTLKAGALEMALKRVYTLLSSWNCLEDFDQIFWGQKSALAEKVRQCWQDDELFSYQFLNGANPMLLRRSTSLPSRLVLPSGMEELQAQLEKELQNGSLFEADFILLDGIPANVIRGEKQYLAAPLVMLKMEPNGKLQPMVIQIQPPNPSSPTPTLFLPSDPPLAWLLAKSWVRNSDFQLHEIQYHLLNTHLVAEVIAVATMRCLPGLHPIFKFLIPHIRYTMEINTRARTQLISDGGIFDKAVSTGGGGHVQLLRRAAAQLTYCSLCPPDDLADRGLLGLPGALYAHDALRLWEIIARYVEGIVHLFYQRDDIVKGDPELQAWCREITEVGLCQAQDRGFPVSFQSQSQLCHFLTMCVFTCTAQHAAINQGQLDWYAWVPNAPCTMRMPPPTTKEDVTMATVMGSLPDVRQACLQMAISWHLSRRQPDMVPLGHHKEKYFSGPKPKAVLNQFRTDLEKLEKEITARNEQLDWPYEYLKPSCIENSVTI
SMILES,"activity change, negative = inhibition",Potency
CCOc1ccc(C(=O)Nc2ncc(C)s2)cc1OC,-2.76% (inactive),
CNC(NC(=O)c1ccc(C)cc1)C(Cl)(Cl)Cl (stereo unspecified),3.19% (inactive),
O=C(NC1CCCCCC1)C1CCN(C(=O)c2ccc(Cl)cc2)CC1,240% (inactive),
N#Cc1ccccc1COC(=O)c1ccc(Br)cc1,-29.1% (inactive),
CC(C)Oc1c(Br)cc(Br)cc1/C=N/NC(N)=S,,35.5 µM (active)
C(=N\N=C(c1ccccc1)c1ccccc1)/c1cn[nH]c1-c1ccccc1,6.19% (inactive),
CC1(C)[C@H]2CC[C@@H](CNC(=O)c3ccccc3F)[C@@H]1C2,28% [at 176 µM] (inactive),
O=C(Cc1ccccc1)Nc1sc2c(c1C(=O)Nc1ccc(Br)cc1)CCC2,-16% (inactive),
Cc1cc(C)c(-c2csc(NC(=O)Cn3ncc4ccccc4c3=O)n2)c(C)c1,-28.9% (inactive),
CCN1C(=O)N/C(=C/c2cn(CC(=O)Nc3ccc(F)cc3)c3ccccc23)C1=O,-78.9% (inactive),
Cc1ccc(/C=C/C(=O)Nc2ccc([N+](=O)[O-])c(NC(=O)/C=C/c3ccc(C)o3)c2)o1,,6.31 µM (active)
Cc1ccc(S(=O)(=O)n2nc(-c3ccc(Cl)cc3)nc2NCc2ccccc2)cc1,-17.2% (inactive),
O=C(c1cc2ccccc2oc1=O)N(Cc1ccccc1)c1cccc([N+](=O)[O-])c1,-8.8% (inactive),
Cc1ccc(S(=O)(=O)N2CCN(CC(=O)NC(C)c3cccs3)CC2)cc1 (stereo unspecified),,0.708 µM (active)
Cc1ccc(NC(=O)CCC(=O)c2ccc(Br)cc2)cc1,0% (inactive),
N#Cc1ccc(OCC(=O)Nc2nc(-c3ccccn3)cs2)cc1,,17.8 µM (active)
CN(C)C(=O)c1cccnc1OC1CCN(C(=O)Nc2cc(F)cc(F)c2)C1 (stereo unspecified),-0.265% (inactive),
CCCn1nnc(NC(=O)c2cc3ccccc3cc2OC)n1,-6.59% (inactive),
Cc1[nH]c2ccccc2c1CC(=O)NCc1ccc(CN2CCCC2)cc1,0.463% (inactive),

SMILES,"activity change, negative = inhibition",Potency
O=C(NC1CCCC1)c1csc(C(O)c2cccc(Cl)c2)n1 (stereo unspecified),-9.02% (inactive),
CCOc1ccccc1NC(=O)c1cnc2ccccc2n1,-89% (inactive),
Cn1nnnc1SCCNCc1ccc(Cl)c(Cl)c1,-8.03% (inactive),
COC(=O)C1=C(C)N=C2SC=C(CC(=O)NCc3ccccc3F)N2C1c1ccccc1Cl (stereo unspecified),13.3% (inactive),
CC(C(=O)NC1CCS(=O)(=O)C1)N1C(=O)/C(=C/c2ccc(Cl)cc2)SC1=S (stereo unspecified),,35.5 µM (active)
CC(C)CNC(=S)NC(=O)c1ccc(Cl)cc1,,8.91 µM (active)
CCOC(=O)c1c(C)[nH]c(C(=O)OC)c1C,34.4% (inactive),
Nc1nc2c(s1)C(c1ccccc1)CC(=O)N2 (stereo unspecified),,22.4 µM (active)
CN(c1ccccc1)c1cc(=O)c2ccnc(Nc3cccc([S+](C)(=O)[O-])c3)c2o1,,56.2 µM (active)
Cc1cc(C)cc(S(=O)(=O)n2cc3c(=O)n(C)c(=O)n(C)c3n2)c1,17.8% (inactive),
O=C(CCS(=O)(=O)c1ccc2c(c1)CCN2C(=O)C1CC1)Nc1ccc(F)c(F)c1,-11% (inactive),
CCC1(C)Cc2c(sc3nnn(CC(=O)Nc4ccc(Cl)cc4)c(=O)c23)CO1 (stereo unspecified),5.01% (inactive),
CCC(=O)Nc1ccc2nnc(-c3ccc(C(=O)Nc4ccc(OC)cc4)cc3)n2c1,1.26% (inactive),
Cc1ccc(CNCc2ccc3c(c2)OCO3)c(C)c1,,44.7 µM (active)
FC(F)(F)c1ccc(-n2cn[nH]c2=S)cc1,2.96% (inactive),
CC(C)CN1CCOC(CNC(=O)N2CCN(S(=O)(=O)c3ccc(C#N)cc3)CC2)C1 (stereo unspecified),11.8% (inactive),
CNc1cc(-c2c(C)noc2C)ncn1,-26.5% (inactive),
O=C(NCC1CCOCC1)C1COc2ccccc2O1 (stereo unspecified),38% (inactive),
Fc1ccc(/C=N/N=C/c2ccc(F)cc2F)c(F)c1,61.1% (inactive),

SMILES,"activity change, negative = inhibition",Potency
Cc1ccc(N/N=C/C=C/c2ccccc2)cc1Cl,,2.82 µM (active)
Cn1c(=O)c2c(nc(Cl)n2CC(=O)N(C2CCCC2)C2CCS(=O)(=O)C2)n(C)c1=O (stereo unspecified),2.41% (inactive),
COc1ccccc1CNc1ncnc2ccc(-c3ccc4c(c3)OCO4)cc12,-18.3% (inactive),
COCCCNC(=O)CN(C)C(=O)c1cccc(C(F)(F)F)c1,5.64% (inactive),
CCCCOCCCNC(=O)c1cccc(C#N)c1,8.27% (inactive),
CCN(CC)CCC(=O)Nc1c(C(=O)OC)[nH]c2ccccc12,2.76% (inactive),
N#Cc1cccnc1-c1cccc(C(=O)O)c1,,56.2 µM (active)
CC(C)N1C(=O)C2(CCCC2)C1C(=O)Nc1ccc2c(c1)N(C)CCC2 (stereo unspecified),71.1% (inactive),
CC(=O)C(=Cc1ccc(-c2cccc([N+](=O)[O-])c2)o1)C(C)=O,,0.631 µM (active)
CC1(C)CC(=O)C/C(=N/NC(=O)c2ccc(NC(=O)C3CC3)cc2)C1,-1.6% (inactive),
Cc1noc(-c2ccc(OC(F)(F)F)cc2)c1C(=O)NCc1ccc2c(c1)OCO2,47.3% (inactive),
c1cc(CN2CCc3c(sc4ncnc(N5CCOCC5)c34)C2)ccn1,80.3% (inactive),
CCCCc1cc(C[C@H]2CNCC[C@H]2CC(=O)N(CC)CC)no1,15.8% [at 176 µM] (inactive),
CCOC(=O)C1Nc2ccc(C(F)(F)F)cc2C2C=CCC12 (stereo unspecified),,17.8 µM (active)
CCOC(=O)c1c(NC(=O)c2ccc(S(=O)(=O)N3CCCC(C)C3)cc2)sc2c1CCN(C(C)C)C2 (stereo unspecified),-18.9% (inactive),
CCc1ccc(Nc2n[n+](-c3ccccc3)c(-c3cccc(Cl)c3Cl)s2)cc1,,39.8 µM (active)
CN(Cc1ccc(F)cc1F)C(=O)COc1ccc2ccc(=O)oc2c1,-53.2% (inactive),
COc1ccc(Oc2c(C)oc3cc(OCC(=O)N4CCNC(=O)C4)ccc3c2=O)cc1,-1.25% (inactive),
